In the supplement of paper PMC6555819:

Tests used:
Experiment in all cases: PBM binding z-score (relative to random genomic background probes); higher = stronger binding; sequences stand for … in GC…GCGATTGACAGCGTAGAATGAAGG
[1] = system: FXR:RXRa (NR concentration 270 nM, RXRa partner concentration 90 nM)
Procedure, shortened: (§1)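 Each nuclear receptor dimer, without ligand, was incubated for 1 h on custom Agilent 4×180K protein-binding microarrays. Binding was detected with antibodies against each partner (one per run), and scanned fluorescence was regression-normalized. The binding z-scores are referenced to random human genomic background probes.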

[2] = system: LXRa:RXRa (NR concentration 270 nM, RXRa partner concentration 90 nM)
Procedure, shortened: as §1

[3] = system: LXRa homodimer (NR concentration 270 nM)
Procedure, shortened: as §1

[4] = system: LXRb:RXRa (NR concentration 270 nM, RXRa partner concentration 90 nM)
Procedure, shortened: as §1

[5] = system: LXRb homodimer (NR concentration 270 nM)
Procedure, shortened: as §1

[6] = system: PPARa:RXRa (NR concentration 270 nM, RXRa partner concentration 90 nM)
Procedure, shortened: as §1

[7] = system: PPARg:RXRa (NR concentration 180 nM, RXRa partner concentration 90 nM)
Procedure, shortened: as §1

[8] = system: PPARg:RXRa 270nM:90nM, anti-RXR (NR concentration 270 nM, RXRa partner concentration 90 nM)
Procedure, shortened: as §1

[9] = system: PPARg:RXRa 30nM:10nM, anti-RXR (NR concentration 30 nM, RXRa partner concentration 10 nM)
Procedure, shortened: as §1

[10] = system: PPARg:RXRa 90nM:30nM, anti-RXR (NR concentration 90 nM, RXRa partner concentration 30 nM)
Procedure, shortened: as §1

[11] = system: PPARg:RXRa DBDmut IVT, anti-RXR (DBD mutation: RXRa K156A/R161A, NR concentration 270 nM, RXRa partner concentration 90 nM)
Procedure, shortened: as §1

[12] = system: PPARg:RXRa IVT, anti-PPARg (NR concentration 270 nM, RXRa partner concentration 90 nM)
Procedure, shortened: as §1

[13] = system: PPARg DBDmut:RXRa IVT, anti-PPARg (DBD mutation: PPARg1 K132A/R137A, NR concentration 270 nM, RXRa partner concentration 90 nM)
Procedure, shortened: as §1

[14] = system: PPARg DBDmut IVT, anti-PPARg (DBD mutation: PPARg1 K132A/R137A, NR concentration 270 nM)
Procedure, shortened: as §1

[15] = system: PPARg homodimer (NR concentration 180 nM)
Procedure, shortened: as §1

[16] = system: PXR:RXRa (NR concentration 270 nM, RXRa partner concentration 90 nM)
Procedure, shortened: as §1

[17] = system: PXR homodimer (NR concentration 270 nM)
Procedure, shortened: as §1

[18] = system: RARa:RXR (NR concentration 270 nM, RXRa partner concentration 90 nM)
Procedure, shortened: as §1

[19] = system: RARa homodimer (NR concentration 270 nM)
Procedure, shortened: as §1

[20] = system: RARb:RXRa (NR concentration 270 nM, RXRa partner concentration 90 nM)
Procedure, shortened: as §1

Sequence	PBM binding z-score [1]	PBM binding z-score [2]	PBM binding z-score [3]	PBM binding z-score [4]	PBM binding z-score [5]	PBM binding z-score [6]	PBM binding z-score [7]	PBM binding z-score [8]	PBM binding z-score [9]	PBM binding z-score [10]	PBM binding z-score [11]	PBM binding z-score [12]	PBM binding z-score [13]	PBM binding z-score [14]	PBM binding z-score [15]	PBM binding z-score [16]	PBM binding z-score [17]	PBM binding z-score [18]	PBM binding z-score [19]	PBM binding z-score [20]
ATCGAAAGGTCTTGAGGTGAGTATACAGAAAGGC	0.305	0.206	-0.36	0.394	-0.0662	1.68	1.15	0.897	0.286	0.647	-0.431	1.56	0.61	0.602	0.325	0.409	-0.368	1.43	0.103	2.13
TATACAGGGTCACAGGCCAGAGTACGAATGTCGA	7.56	5.94	2.06	4.84	2.2	6.06	8.05	6.76	3.77	5.75	2.88	5.43	2.95	3.73	3.45	4.32	0.522	5.21	1.31	4.8
CCTACTGGGCCATCACGTCATTGATATCAACGTT	-0.11	-0.114	-0.158	0.0401	-0.225	0.509	0.963	1.09	0.356	0.648	4.36	3.56	0.399	0.151	0.3	-0.248	0.0325	0.0611	-0.31	0.25
TCTTGTAGATCAAGCAGGTTAGGAAAGCCTGAGT	-0.176	0.11	-0.571	-0.145	-0.701	0.251	-0.615	1	2.29	1.62	1.57	0.595	0.172	-0.0543	-0.235	-0.00169	0.0817	0.204	-0.0735	-0.0169
TTACCAAGGTGAAGGTCGTTGGTCCCTCTGTAGA	1.16	1.1	-0.0893	1.2	-0.734	2.45	2.79	4.07	1.8	3.33	2.04	3.34	-0.723	-0.44	0.993	1.03	-0.26	1.49	-0.694	2.17
TTACCAAGGTGAGCTGAGTTCGTTGATCCAACTC	0.596	0.237	-0.394	-0.0256	-1.28	0.596	-0.321	0.146	-0.237	0.19	1.27	1.51	-0.265	-0.637	-0.679	5.28	2.22	0.594	-0.779	1.04
CCTGCGAGGTCAATGGTCAGCTAAAGCAGCTCGC	7.26	5.25	0.691	4.29	0.981	5.73	5.75	6.01	2.22	4.25	3.45	3.93	1.18	-0.453	2.42	4.55	0.99	4.6	0.55	5.07
